In ChEMBL document CHEMBL1961873, “Compounds: GSK PKIS; Assays: Nanosyn kinase panel” (2012) one finds inhibition data, which are given here for 14 compounds.

Molecules are shown by their SMILES.

Assay [1] has as its target Sphingosine kinase 1 (Homo sapiens) (UniProt Q9NYA1). The following applies: at 1 µM.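 Note: mean SPHK1 inhibition value reported from the GSK PKIS kinase panel screen.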
Assay [2] deals with T1, Sphingosine kinase 2 (Homo sapiens) (UniProt Q9NRA0).
T1 sequence (whole entry): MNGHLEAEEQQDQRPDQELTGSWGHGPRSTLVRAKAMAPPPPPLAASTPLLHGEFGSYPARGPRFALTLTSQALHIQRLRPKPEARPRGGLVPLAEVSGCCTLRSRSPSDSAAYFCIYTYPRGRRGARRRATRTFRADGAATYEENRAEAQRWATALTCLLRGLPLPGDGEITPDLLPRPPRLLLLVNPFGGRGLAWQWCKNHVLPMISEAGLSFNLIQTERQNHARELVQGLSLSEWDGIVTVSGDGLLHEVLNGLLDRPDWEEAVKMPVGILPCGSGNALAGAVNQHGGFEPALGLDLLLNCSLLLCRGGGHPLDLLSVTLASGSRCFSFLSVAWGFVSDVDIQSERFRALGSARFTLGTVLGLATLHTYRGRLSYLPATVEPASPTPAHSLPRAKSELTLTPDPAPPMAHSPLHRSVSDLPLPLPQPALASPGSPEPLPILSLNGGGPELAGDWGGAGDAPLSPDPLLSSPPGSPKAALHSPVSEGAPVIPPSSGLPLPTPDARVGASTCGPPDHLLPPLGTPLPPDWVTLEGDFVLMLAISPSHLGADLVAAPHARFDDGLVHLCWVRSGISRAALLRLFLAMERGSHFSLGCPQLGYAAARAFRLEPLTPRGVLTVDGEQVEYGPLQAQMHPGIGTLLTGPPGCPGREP
The following applies: at 0.1 µM.

Assay [3] addresses T1, Sphingosine kinase 2 (Homo sapiens). The following applies: at 1 µM.
Assay [4] deals with Casein kinase II subunit alpha (Homo sapiens) (UniProt P68400). The following applies: at 0.1 µM.
Assay [5] has the same target. The following applies: at 1 µM.
Assay [6] has as its target T2, Inhibitor of nuclear factor kappa-B kinase subunit alpha (Homo sapiens) (UniProt O15111).
T2 sequence (whole entry): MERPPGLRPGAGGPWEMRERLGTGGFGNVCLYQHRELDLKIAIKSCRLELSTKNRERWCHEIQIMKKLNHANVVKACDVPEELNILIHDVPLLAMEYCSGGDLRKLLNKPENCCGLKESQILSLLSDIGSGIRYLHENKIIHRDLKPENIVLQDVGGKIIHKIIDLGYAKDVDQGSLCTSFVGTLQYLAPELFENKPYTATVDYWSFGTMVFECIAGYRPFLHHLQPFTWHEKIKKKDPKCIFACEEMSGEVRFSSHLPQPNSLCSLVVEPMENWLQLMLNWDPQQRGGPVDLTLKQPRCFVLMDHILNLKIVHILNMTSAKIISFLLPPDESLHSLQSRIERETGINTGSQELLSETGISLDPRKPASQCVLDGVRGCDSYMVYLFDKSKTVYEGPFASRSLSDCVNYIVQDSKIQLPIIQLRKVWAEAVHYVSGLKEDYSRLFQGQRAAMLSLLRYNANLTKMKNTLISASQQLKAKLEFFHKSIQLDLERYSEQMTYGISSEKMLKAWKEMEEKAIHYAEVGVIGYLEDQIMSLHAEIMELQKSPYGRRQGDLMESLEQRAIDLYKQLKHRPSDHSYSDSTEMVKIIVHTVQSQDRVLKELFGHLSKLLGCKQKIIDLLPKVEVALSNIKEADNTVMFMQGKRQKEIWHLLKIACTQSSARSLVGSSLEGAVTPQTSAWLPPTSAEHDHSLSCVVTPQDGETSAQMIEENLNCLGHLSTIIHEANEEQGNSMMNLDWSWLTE
The following applies: at 0.1 µM.

Assay [7] deals with T2, Inhibitor of nuclear factor kappa-B kinase subunit alpha (Homo sapiens). The following applies: at 1 µM.
In assay [8] the target is T3, Inhibitor of nuclear factor kappa-B kinase subunit beta (Homo sapiens) (UniProt O14920).
T3 sequence (whole entry): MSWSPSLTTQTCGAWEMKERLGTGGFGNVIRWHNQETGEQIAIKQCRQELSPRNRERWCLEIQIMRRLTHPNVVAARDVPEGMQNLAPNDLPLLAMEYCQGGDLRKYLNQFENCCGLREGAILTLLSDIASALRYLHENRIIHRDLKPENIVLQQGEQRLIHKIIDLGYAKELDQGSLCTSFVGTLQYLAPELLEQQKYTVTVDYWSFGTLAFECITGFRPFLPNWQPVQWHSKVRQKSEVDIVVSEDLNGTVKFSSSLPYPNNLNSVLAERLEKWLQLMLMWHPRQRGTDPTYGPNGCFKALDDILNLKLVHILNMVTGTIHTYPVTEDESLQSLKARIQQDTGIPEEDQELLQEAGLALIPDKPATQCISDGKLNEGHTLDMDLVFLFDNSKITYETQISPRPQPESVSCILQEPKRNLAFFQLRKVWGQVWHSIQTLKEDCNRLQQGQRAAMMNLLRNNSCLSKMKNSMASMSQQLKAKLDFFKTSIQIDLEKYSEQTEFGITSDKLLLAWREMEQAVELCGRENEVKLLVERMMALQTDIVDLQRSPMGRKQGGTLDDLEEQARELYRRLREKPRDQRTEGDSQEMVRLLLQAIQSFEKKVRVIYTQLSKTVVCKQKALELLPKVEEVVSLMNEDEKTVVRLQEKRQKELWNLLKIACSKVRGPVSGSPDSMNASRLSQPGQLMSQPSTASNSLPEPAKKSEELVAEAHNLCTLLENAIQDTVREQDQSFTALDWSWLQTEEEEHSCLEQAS
The following applies: at 0.1 µM.

The target of assay [9] is T3, Inhibitor of nuclear factor kappa-B kinase subunit beta (Homo sapiens). The following applies: at 1 µM.
Assay [10] addresses T4, Inhibitor of nuclear factor kappa-B kinase subunit epsilon (Homo sapiens) (UniProt Q14164).
T4 sequence (whole entry): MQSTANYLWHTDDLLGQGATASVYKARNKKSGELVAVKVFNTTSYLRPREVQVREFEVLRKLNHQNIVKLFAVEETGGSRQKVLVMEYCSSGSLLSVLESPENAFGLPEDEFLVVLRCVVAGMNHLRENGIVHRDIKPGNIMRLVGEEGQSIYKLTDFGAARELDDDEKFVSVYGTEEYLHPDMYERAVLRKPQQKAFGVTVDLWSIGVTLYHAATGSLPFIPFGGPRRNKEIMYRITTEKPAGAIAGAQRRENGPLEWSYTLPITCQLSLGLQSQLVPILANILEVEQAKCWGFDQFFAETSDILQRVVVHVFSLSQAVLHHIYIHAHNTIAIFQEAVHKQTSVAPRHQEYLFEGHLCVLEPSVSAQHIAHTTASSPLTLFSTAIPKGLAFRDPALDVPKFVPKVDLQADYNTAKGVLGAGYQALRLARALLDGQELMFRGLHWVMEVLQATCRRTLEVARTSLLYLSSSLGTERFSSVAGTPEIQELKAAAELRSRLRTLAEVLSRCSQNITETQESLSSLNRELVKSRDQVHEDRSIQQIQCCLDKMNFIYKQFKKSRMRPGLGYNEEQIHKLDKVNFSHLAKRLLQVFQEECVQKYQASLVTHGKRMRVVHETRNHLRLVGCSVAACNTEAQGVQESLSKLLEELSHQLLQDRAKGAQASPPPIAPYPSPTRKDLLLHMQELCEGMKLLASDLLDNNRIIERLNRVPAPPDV
The following applies: at 0.1 µM.

Sphingosine kinase 1 (Homo sapiens), sequence (Q9NYA1 whole entry): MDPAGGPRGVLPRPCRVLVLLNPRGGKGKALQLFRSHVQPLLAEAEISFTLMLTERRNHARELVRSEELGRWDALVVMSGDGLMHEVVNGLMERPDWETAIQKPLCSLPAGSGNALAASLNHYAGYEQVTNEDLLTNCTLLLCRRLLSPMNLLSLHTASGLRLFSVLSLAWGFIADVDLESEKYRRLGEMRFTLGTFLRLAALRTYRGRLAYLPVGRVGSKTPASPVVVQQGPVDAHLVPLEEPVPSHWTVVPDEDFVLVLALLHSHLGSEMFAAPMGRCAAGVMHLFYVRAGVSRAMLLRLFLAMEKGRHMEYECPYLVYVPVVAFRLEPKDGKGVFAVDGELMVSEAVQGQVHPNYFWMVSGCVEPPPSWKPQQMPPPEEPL
Casein kinase II subunit alpha (Homo sapiens), sequence (P68400 whole entry, looked up): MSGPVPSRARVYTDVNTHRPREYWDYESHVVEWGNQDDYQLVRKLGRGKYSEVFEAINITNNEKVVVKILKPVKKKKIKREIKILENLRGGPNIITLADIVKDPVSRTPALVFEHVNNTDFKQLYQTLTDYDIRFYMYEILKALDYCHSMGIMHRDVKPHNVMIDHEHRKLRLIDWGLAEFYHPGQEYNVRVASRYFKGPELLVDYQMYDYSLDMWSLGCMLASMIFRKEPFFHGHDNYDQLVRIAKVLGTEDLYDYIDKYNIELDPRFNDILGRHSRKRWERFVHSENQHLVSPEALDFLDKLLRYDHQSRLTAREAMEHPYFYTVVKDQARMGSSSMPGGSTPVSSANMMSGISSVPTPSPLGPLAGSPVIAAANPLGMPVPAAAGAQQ

Take `COc1cc(/C=N/Nc2ncnc3c2cnn3C(C)C)ccc1O`: the inhibition is 7.48% in assay [1]; -1.04% in assay [2]; 1.89% in [3]; 2.91% in assay [4]; 11.8% in [5]; -0.1% in assay [6]. The inhibition is -0.51% in [7], 2.79% in [8], -2.39% in assay [9] and 1.71% in assay [10].
In the case of `N#Cc1c(NC(=O)c2ccccc2F)sc2c1CCCC2`, the inhibition in assay [1] is 1.37%; in assay [2], 0.4%; in assay [3], -1.81%; in assay [4], 2.62%; in [5], 1.09%; in assay [6], 2.43%. Further, the inhibition is 5.52% in assay [7], -1.19% in [8], -1.36% in assay [9] and -2.08% in assay [10].
For the compound `COC(=O)c1cncc(/C=C/c2c(C)cc(O)cc2C)c1`, the inhibition in assay [1] was -4%; in [2], -0.39%; in [3], -0.47%; in assay [4], 3.51%; in [5], 11.9%; in [6], 3.28%. Moreover, the inhibition came to 5.67% in [7], 4.7% in assay [8], 7.41% in assay [9] and 8.93% in [10].
Take `Nc1nccc(-c2c(-c3ccc(F)cc3)nn3cc(C(F)(F)F)ccc23)n1`: the inhibition was 11.1% in assay [1]; -0.68% in assay [2]; 0% in assay [3]; 15.6% in assay [4]; 2.55% in assay [5]; -2.07% in [6]. Besides, the inhibition in [7] is -2.01%; in assay [8] it was 1.03%; in assay [9] it was 0.86%; in assay [10] it was 1.65%.
Regarding `Cc1cc(-c2ccccn2)cc(C)c1/C=C/c1cncc(-c2nn[nH]n2)c1`, the inhibition in assay [1] turned out to be 0.83%; in [2] it was 0%; in assay [3] it was 0%; in assay [4], 7.89%; in assay [5] it was 6.35%; in [6], 5.76%. Besides, the inhibition in assay [7] was 7.54%; in [8], 4.37%; in [9] it was 6.71%; in assay [10], 7.41%.
In the case of `Cc1cc(O)cc(C)c1/C=C/c1cncc(C(=O)N(C)C)c1`, the inhibition is -0.49% in assay [1]; -0.12% in assay [2]; 0.05% in assay [3]; 4.25% in assay [4]; 5.95% in assay [5]; 5.21% in assay [6]. The inhibition in [7] amounted to 9.29%; in assay [8], 6.05%; in assay [9], 2.23%; in assay [10], 2.77%.
Take `Nc1ccc(C#Cc2cncnc2Nc2ccc(OCc3cccc(F)c3)c(Cl)c2)cc1`: the inhibition in assay [1] is -2.59%; in [2] it was -3.76%; in [3], 0%; in assay [4] it was 4.6%; in [5] it was 2.02%; in [6], 0.36%. Also, the inhibition worked out at 2.27% in assay [7], 4.1% in assay [8], 4.66% in assay [9] and 3.63% in [10].
For `CS(=O)(=O)Nc1cccc(-c2ccc3c(NC(=O)C4CC4)n[nH]c3c2)c1`, the inhibition in [1] is -0.74%; in assay [2], 1%; in [3], 0.16%; in assay [4], -2.9%; in assay [5] it was -3.51%; in assay [6], -2.77%. In addition, the inhibition was -6.36% in assay [7], 8.91% in [8], 3.62% in assay [9] and 2.67% in assay [10].
For `CCS(=O)(=O)c1ccc(OC)c(Nc2nccc(N(C)c3ccc4c(C)n[nH]c4c3)n2)c1`, the inhibition in assay [1] is -1.1%; in assay [2], -0.07%; in [3], -0.93%; in assay [4] it was 13.8%; in [5] it was 7.45%; in [6], 12%. In addition, the inhibition was 6.37% in assay [7], 8.64% in assay [8], 7.82% in [9] and 7.85% in assay [10].
As to `Cc1nc(-c2ccccc2)n2nc(NCCCN3CCOCC3)ncc12`, the inhibition was -2.26% in [1]; -1.13% in assay [2]; -0.14% in [3]; 13.3% in assay [4]; 6.84% in assay [5]; -0.66% in assay [6]. The inhibition in assay [7] worked out at 5.55%; in [8], 2.75%; in assay [9] it was 4.98%; in assay [10], 4.87%.
Regarding `Cc1ccc(Nc2ccnc(Nc3cccc(C(N)=O)c3)n2)cc1O`, the inhibition is -3.44% in [1]; 0.84% in assay [2]; 0.08% in assay [3]; 4.12% in [4]; 10.5% in [5]; 4.77% in assay [6]. Also, the inhibition in assay [7] is 9.75%; in [8], 7.9%; in [9] it was 26.8%; in [10], 11.4%.
Turning to `CCCN1CCCC(c2ccc(Nc3nc(Nc4cc(F)ccc4C(N)=O)c4cc[nH]c4n3)c(OC)c2)C1` (stereo not given), the inhibition in assay [1] is 3.56%; in [2], 1.62%; in [3], -1.24%; in assay [4], 33.5%; in assay [5], 66.2%; in assay [6], 6.24%. In addition, the inhibition in [7] amounted to 4.21%; in [8] it was 8.08%; in assay [9] it was 4.25%; in assay [10] it was 4.93%.
For the compound `COc1cc2ncn(-c3cc(OCc4ccccc4S(C)(=O)=O)c(C#N)s3)c2cc1OC`, the inhibition in assay [1] is -0.15%; in [2] it was 0.46%; in assay [3], -2.2%; in [4] it was 2.39%; in assay [5] it was 5%; in [6] it was 6.91%. Also, the inhibition in [7] amounted to 5.75%; in assay [8] it was 3.44%; in assay [9] it was 1.17%; in assay [10], 42.5%.
On to `NS(=O)(=O)c1cccc(-c2cc3ccncc3cc2OCc2ccccc2)c1`, for which the inhibition is 0.02% in assay [1]; -1.2% in [2]; 0.96% in assay [3]; 1.61% in assay [4]; -1.22% in assay [5]; 8.21% in assay [6]. Further, the inhibition in [7] is 10.9%; in assay [8], 7.94%; in [9] it was 10.7%; in [10] it was 4.52%.

The inhibition is the relative decrease from the control value, in per cent.
